Experimental data as given in PubChem BioAssay (Tox21).
Inconclusive results are not listed. Activity calls are given as the source filed them. Unless noted, calls follow the shape of the dose curve; as a rule, active = well fitted curve in the direction sought with a large enough effect in the repeat runs; inconclusive = weak or mixed curves; inactive = no such curve, though single readings can be large; an effect the other way counts as inactive or inconclusive.

How the values were obtained:
[1] = qHTS assay to identify small molecule that activate the aryl hydrocarbon receptor (AhR) signaling pathway - cell viability counter screen (AID 743086);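 also: HepG2 liver cells carrying the AhR DRE luciferase reporter; series mostly up to about 70 µM; nearly all actives have a fitted effect of over 45% in size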
Procedure, shortened: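 HepG2-AhR-luc (HG2L7.5c1) cells, 4000/well, treated 24 h at 37 C with compound; viability measured as CellTiter-Fluor fluorescence after 30 min in the same wells as the luciferase read.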

[2] = biological target: Peroxisome proliferator-activated receptor gamma (Homo sapiens) (UniProt P37231); assay: qHTS assay to identify small molecule agonists of the peroxisome proliferator-activated receptor gamma (PPARg) signaling pathway (AID 743094; active = well fitted activation curve with a large enough effect in the signal ratio in the repeat runs, not every such curve was filed as active; the % refers to the signal ratio)
Procedure, shortened: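 HEK293H PPARg-bla cells, 5 h settle at 37C/5% CO2; compound (DMSO) 17 h, 37C; B/G FRET substrate 1 h RT; fluorescence intensity read-out. qHTS format.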

[3] = biological target: Peroxisome proliferator-activated receptor gamma (Homo sapiens) (UniProt P37231); assay: qHTS assay to identify small molecule antagonists of the peroxisome proliferator-activated receptor gamma (PPARg) signaling pathway (AID 743191; calls by dose curve; also: series mostly up to about 63 µM; nearly all actives have a fitted effect of over 30% in size)
Procedure, shortened: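 GeneBLAzer PPARg UAS-bla HEK293H cells, 5 h post-plating, exposed to compounds 17 h at 37C. LiveBLAzer B/G FRET substrate added for 1 h at room temperature; beta-lactamase reporter read by fluorescence intensity.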

[4] = qHTS assay to identify small molecule antagonists of the peroxisome proliferator-activated receptor gamma (PPARg) signaling pathway - cell viability counter screen (AID 743194); also: nearly all actives have a fitted effect of over 55% in size
Procedure, shortened: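 Cytotoxicity counter screen in PPARg-bla HEK293H cells, same wells as reporter assay. Compounds plus 50 nM rosiglitazone (final) for 17 h at 37 C, then viability read by CellTiter-Glo luminescence.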

[5] = qHTS assay for small molecule agonists of the antioxidant response element (ARE) signaling pathway (AID 743202; active = well fitted activation curve with a large enough effect in the signal ratio in the repeat runs, not every such curve was filed as active; the % refers to the signal ratio)
Procedure, shortened: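 HepG2 ARE-bla cells; 16 h treatment at 37 C; FRET-based beta-lactamase fluorescence read after 2 h substrate incubation at room temperature.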

[6] = qHTS assay for small molecule agonists of the antioxidant response element (ARE) signaling pathway - cell viability counter screen (AID 743203; calls by dose curve; also: nearly all actives have a fitted effect of over 55% in size)
Procedure, shortened: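 Luminescence read-out (CellTiter-Glo, 30 min at room temperature) measured cell viability in the same wells as the ARE beta-lactamase reporter. HepG2 ARE-bla cells were treated with compounds for 16 hrs at 37C/5% CO2.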

[7] = qHTS assay for small molecule activators of the heat shock response signaling pathway (AID 743210; active = well fitted activation curve with a large enough effect in the signal ratio in the repeat runs, with a control signal flat, not every such curve was filed as active; the % refers to the signal ratio;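 also: HeLa cells with beta-lactamase reporter driven by heat shock elements; series mostly up to about 63 µM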)
Procedure, shortened: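 Following overnight attachment, HSE-bla HeLa cells received test compounds for 5 h at 37 C; beta-lactamase activity was then detected via FRET substrate fluorescence.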

[8] = qHTS assay to identify small molecule agonists of the peroxisome proliferator-activated receptor delta (PPARd) signaling pathway - cell viability counter screen (AID 743211); also: nearly all actives have a fitted effect of over 55% in size; also: potency is read from the fitted curve at half-maximal effect
Procedure, shortened: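 Viability of GeneBLAzer PPARd UAS-bla HEK293H cells was assessed after 17 h compound incubation at 37C, using CellTiter-Glo reagent added after the reporter read and luminescence recorded 30 min later.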

[9] = biological target: Peroxisome proliferator-activated receptor delta (Homo sapiens) (UniProt Q03181); assay: qHTS assay to identify small molecule agonists of the peroxisome proliferator-activated receptor delta (PPARd) signaling pathway (AID 743212; calls by dose curve)
Procedure, shortened: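 Tox21 library screened in GeneBLAzer PPARd UAS-bla HEK293H cells. After compound treatment at 37 C, a FRET-based beta-lactamase substrate was applied for 2 h and fluorescence recorded.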

[10] = qHTS assay to identify small molecule antagonists of the peroxisome proliferator-activated receptor delta (PPARd) signaling pathway - cell viability counter screen (AID 743213); also: nearly all actives have a fitted effect of over 50% in size
Procedure, shortened: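 Agonist-stimulated (L165041, 300 nM final) HEK293H PPARd UAS-bla cells are exposed to compounds for 17 h at 37 C, and ATP-based luminescence (CellTiter-Glo) from the same wells reports cytotoxicity.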

[11] = biological target: Peroxisome proliferator-activated receptor delta (Homo sapiens) (UniProt Q03181); assay: qHTS assay to identify small molecule antagonists of the peroxisome proliferator-activated receptor delta (PPARd) signaling pathway (AID 743215; active = well fitted inhibition curve with a large enough effect in the signal ratio in the repeat runs, not every such curve was filed as active; the % refers to the signal ratio; also: series mostly up to about 62 µM)
Procedure, shortened: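 HEK293H GeneBLAzer PPARd UAS-bla reporter cells; cpd + L165041 300 nM final, 17 h 37 C; LiveBLAzer B/G FRET substrate 2 h RT; fluorescence intensity read-out. Antagonist mode.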

[12] = qHTS assay to identify small molecule agonists of the farnesoid-X-receptor (FXR) signaling pathway - cell viability counter screen (AID 743218); also: nearly all actives have a fitted effect of over 45% in size; also: potency is read from the fitted curve at half-maximal effect
Procedure, shortened: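 Luminescence from CellTiter-Glo, read after 30 min at RT, reports viability of GeneBLAzer FXR-UAS-bla HEK 293T cells treated 16 h with compounds in the wells used for the beta-lactamase reporter.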

[13] = qHTS assay to identify small molecule antagonists of the farnesoid-X-receptor (FXR) signaling pathway - cell viability counter screen (AID 743221; active = well fitted cell-killing curve with a large enough effect in the repeat runs, not every such curve was filed as active; also: nearly all actives have a fitted effect of over 50% in size)
Procedure, shortened: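 Quantitative HTS of the Tox21 10K library run in parallel with the beta-lactamase reporter read. HEK 293T cells carrying a UAS-driven bla reporter got compound and 50 uM CDCA (final) for 16 h; ATP-based luminescence followed.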

[14] = biological target: Vitamin D3 receptor (Homo sapiens) (UniProt P11473); assay: qHTS assay to identify small molecule agonists of the vitamin D receptor (VDR) signaling pathway (AID 743222; calls by dose curve)
Procedure, shortened: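 Beta-lactamase reporter readout (LiveBLAzer B/G FRET, 2 h RT) in VDR-bla cells after 16 h compound treatment at 37C, 5% CO2; cells pre-incubated 4 h before pin transfer of DMSO solutions.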

[15] = biological target: Vitamin D3 receptor (Homo sapiens) (UniProt P11473); assay: qHTS assay to identify small molecule antagonists of the vitamin D receptor (VDR) signaling pathway (AID 743223; active = well fitted inhibition curve with a large enough effect in the signal ratio in the repeat runs, not every such curve was filed as active; the % refers to the signal ratio)
Procedure, shortened: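 Fluorescence from LiveBLAzer B/G FRET substrate, read after 2 h at room temperature, reflects beta-lactamase reporter activity in VDR-bla cells treated 16 h at 37C with compounds and agonist 1alpha,25-dihydroxyvitamin D3 (3 nM final).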

[16] = qHTS assay to identify small molecule agonists of the vitamin D receptor (VDR) signaling pathway - cell viability counter screen (AID 743224); also: series mostly up to about 63 µM; nearly all actives have a fitted effect of over 50% in size
Procedure, shortened: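 Cytotoxicity counter screen: VDR-bla cells, 16 h compound exposure at 37C, 5% CO2; CellTiter-Glo luminescence, 30 min RT, same wells as bla read.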

[17] = qHTS assay for small molecule activators of the heat shock response signaling pathway - cell viability counter screen (AID 743209); also: nearly all actives have a fitted effect of over 50% in size
Procedure, shortened: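 HSE-bla HeLa; 1500 cells/well; overnight 37 C, 5% CO2; compound 5 h 37 C; LiveBLAzer B/G substrate 2.5 h RT; CellTiter-Glo 30 min RT; luminescence.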

[18] = biological target: Aryl hydrocarbon receptor (Homo sapiens) (UniProt P35869); assay: qHTS assay to identify small molecule that activate the aryl hydrocarbon receptor (AhR) signaling pathway (AID 743085); also: nearly all actives have a fitted effect of over 15% in size; also: potency is read from the fitted curve at half-maximal effect;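 as to activation: HG2L7.5c1 human HepG2 liver cells with stably integrated DRE-driven firefly reporter; series mostly up to about 70 µM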
Procedure, shortened: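 Steps: seed HepG2-AhR-luc cells; allow 5 h at 37C; pin-transfer test compound or vehicle; incubate 24 h at 37C; add viability dye (30 min, 37C) and read fluorescence; add luciferase substrate (30 min, RT) and read luminescence.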

[19] = biological target: Bile acid receptor (Homo sapiens) (UniProt Q96RI1); assay: qHTS assay to identify small molecule agonists of the farnesoid-X-receptor (FXR) signaling pathway (AID 743220; active = well fitted activation curve with a large enough effect in the signal ratio in the repeat runs, not every such curve was filed as active; the % refers to the signal ratio)
Procedure, shortened: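 FXR-UAS-bla HEK 293T cells carrying a UAS-driven beta-lactamase reporter were plated for 5 h at 37C/5% CO2, then exposed to DMSO-dissolved Tox21 10K compounds for 16 h at 37C. A LiveBLAzer B/G FRET substrate was loaded for 2 h at room temperature before fluorescence reading.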

[20] = biological target: Bile acid receptor (Homo sapiens) (UniProt Q96RI1); assay: qHTS assay to identify small molecule antagonists of the farnesoid-X-receptor (FXR) signaling pathway (AID 743217; active = well fitted inhibition curve with a large enough effect in the signal ratio in the repeat runs, not every such curve was filed as active; the % refers to the signal ratio)
Procedure, shortened: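 Read-out: beta-lactamase FRET fluorescence (LiveBLAzer B/G substrate, 2 h, room temperature) in GeneBLAzer FXR-UAS-bla HEK 293T cells. Compounds were co-dosed with 50 uM chenodeoxycholic acid (final) and incubated 16 h at 37 °C.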
% is scaled to controls: 0 for no effect and ±100 for the full control effect.

Peroxisome proliferator-activated receptor gamma (Homo sapiens), sequence (P37231 whole entry, looked up): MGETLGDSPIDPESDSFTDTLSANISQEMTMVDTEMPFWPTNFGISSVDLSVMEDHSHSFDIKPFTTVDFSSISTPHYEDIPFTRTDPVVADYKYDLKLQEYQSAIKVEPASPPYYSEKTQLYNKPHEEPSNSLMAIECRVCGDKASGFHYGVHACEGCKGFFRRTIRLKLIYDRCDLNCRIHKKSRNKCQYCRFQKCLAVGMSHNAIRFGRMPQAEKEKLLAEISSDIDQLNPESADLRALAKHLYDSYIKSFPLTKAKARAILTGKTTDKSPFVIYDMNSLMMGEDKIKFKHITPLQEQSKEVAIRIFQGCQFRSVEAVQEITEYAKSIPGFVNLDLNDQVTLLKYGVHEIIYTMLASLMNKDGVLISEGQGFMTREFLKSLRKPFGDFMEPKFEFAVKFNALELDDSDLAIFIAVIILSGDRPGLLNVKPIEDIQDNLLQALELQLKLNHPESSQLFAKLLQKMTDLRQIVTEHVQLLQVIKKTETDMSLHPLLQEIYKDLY
Vitamin D3 receptor (Homo sapiens), sequence (P11473 whole entry, looked up): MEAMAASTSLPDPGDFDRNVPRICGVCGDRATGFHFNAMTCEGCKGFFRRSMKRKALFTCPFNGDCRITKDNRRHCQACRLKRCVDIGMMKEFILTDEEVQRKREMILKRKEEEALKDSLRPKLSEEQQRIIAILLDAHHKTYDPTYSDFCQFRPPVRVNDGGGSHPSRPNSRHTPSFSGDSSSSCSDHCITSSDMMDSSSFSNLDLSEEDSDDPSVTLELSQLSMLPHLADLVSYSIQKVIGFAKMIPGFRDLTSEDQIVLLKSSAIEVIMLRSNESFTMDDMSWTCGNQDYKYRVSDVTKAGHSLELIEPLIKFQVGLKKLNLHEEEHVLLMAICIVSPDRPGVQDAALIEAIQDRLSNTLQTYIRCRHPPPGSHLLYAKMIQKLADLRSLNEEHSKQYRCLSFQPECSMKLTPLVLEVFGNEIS
Aryl hydrocarbon receptor (Homo sapiens), sequence (P35869 whole entry, looked up): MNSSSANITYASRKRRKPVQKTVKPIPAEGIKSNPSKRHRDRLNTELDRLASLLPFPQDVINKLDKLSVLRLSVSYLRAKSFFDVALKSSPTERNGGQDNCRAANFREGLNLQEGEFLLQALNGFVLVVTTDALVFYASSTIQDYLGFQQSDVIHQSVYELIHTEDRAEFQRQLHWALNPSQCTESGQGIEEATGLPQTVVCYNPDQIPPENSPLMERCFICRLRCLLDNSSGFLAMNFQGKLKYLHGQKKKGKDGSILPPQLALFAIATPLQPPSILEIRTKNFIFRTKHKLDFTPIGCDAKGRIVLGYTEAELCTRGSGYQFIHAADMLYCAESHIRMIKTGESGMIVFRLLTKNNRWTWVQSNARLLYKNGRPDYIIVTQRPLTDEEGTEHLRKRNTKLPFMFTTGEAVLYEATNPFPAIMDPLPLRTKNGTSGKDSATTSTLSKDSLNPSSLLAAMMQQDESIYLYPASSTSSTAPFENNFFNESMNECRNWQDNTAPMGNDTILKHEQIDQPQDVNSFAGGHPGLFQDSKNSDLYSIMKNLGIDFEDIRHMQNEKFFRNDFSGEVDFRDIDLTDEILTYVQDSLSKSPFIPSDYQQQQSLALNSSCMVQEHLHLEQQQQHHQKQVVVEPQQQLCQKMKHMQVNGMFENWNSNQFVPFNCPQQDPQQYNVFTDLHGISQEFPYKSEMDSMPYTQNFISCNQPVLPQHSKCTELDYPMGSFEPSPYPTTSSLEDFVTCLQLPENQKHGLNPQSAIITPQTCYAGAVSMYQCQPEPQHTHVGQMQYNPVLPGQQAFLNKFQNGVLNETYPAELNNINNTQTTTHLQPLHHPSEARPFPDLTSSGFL
Peroxisome proliferator-activated receptor delta (Homo sapiens), sequence (Q03181 whole entry, looked up): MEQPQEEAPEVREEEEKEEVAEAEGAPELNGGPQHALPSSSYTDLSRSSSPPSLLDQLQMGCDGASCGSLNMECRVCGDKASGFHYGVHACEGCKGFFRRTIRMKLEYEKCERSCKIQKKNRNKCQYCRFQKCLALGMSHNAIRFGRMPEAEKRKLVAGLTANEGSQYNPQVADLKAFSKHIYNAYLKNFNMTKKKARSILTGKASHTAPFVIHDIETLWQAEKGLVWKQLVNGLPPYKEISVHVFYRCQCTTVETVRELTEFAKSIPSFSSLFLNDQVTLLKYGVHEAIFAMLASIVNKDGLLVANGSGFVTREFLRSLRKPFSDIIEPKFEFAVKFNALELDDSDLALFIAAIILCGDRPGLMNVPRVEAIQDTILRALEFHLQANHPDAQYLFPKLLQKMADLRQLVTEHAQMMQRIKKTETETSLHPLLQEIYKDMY
Bile acid receptor (Homo sapiens), sequence (Q96RI1 whole entry, looked up): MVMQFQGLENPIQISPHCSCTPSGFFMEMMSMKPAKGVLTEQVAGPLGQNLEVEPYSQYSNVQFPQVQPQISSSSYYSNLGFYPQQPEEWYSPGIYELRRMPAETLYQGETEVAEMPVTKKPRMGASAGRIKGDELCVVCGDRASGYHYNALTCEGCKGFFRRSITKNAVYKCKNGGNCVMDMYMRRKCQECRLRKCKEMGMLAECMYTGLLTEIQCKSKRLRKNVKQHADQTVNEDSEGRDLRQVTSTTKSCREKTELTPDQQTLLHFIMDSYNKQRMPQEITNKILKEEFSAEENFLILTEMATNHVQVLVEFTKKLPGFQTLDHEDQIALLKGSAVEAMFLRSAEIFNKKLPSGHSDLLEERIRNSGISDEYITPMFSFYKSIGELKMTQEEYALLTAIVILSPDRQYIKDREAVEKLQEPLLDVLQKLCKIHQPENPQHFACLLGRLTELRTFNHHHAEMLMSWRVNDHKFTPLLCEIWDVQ

CC1CN(c2cc3c(cc2F)c(=O)c(C(=O)O)cn3-c2ccc(F)cc2F)CCN1 (stereo not drawn)
inactive: Potency [1] | Potency [2] | ratio activity, negative = inhibition [3] 15.7% [at 5.95 µM] | activity change, negative = cytotoxicity [4] 5.03% [at 5.95 µM] | activation [5] 0.815% [at 8.36 µM] | viability change, negative = cytotoxic [6] -0.948% [at 8.36 µM] | activation [7] 0.895% [at 5.95 µM] | activity change, negative = cytotoxicity [8] -0.433% [at 5.95 µM] | activation [9] 3.73% [at 5.95 µM] | viability change, negative = cytotoxic [10] 12.1% [at 6.26 µM] | ratio activity, negative = inhibition [11] 1.55% [at 6.26 µM] | viability change, negative = cytotoxic [12] 19.1% [at 5.95 µM] | activity change, negative = cytotoxicity [13] -0.0684% [at 5.95 µM] | activation [14] 5.04% [at 6.01 µM] | activity change, negative = inhibition [15] 0.481% [at 6.95 µM] | activity change, negative = cytotoxicity [16] -0.741% [at 5.95 µM]

CN1C(=O)CC(C)(c2ccccc2)C1=O (stereo not drawn)
inactive: Potency [1] | Potency [2] | Potency [3] | Potency [4] | Potency [5] | Potency [6] | Potency [17] | Potency [8] | Potency [9] | Potency [10] | Potency [12] | Potency [13] | outcome [14] | Potency [16]

CCCOCCOCCO
inactive: Potency [1] | Potency [2] | Potency [3] | Potency [4] | Potency [5] | Potency [6] | Potency [17] | Potency [7] | Potency [8] | Potency [9] | Potency [10] | Potency [11] | Potency [12] | Potency [13] | Potency [16]

CCC1(C)CC(=O)NC1=O (stereo not drawn)
inactive: Potency [1] | Potency [2] | Potency [3] | Potency [4] | Potency [5] | Potency [6] | Potency [17] | Potency [7] | Potency [8] | Potency [9] | Potency [10] | Potency [11] | Potency [12] | Potency [13] | Potency [16]

Nc1nc(Cl)nc2c1ncn2[C@@H]1O[C@H](CO)[C@@H](O)[C@@H]1F
inactive: Potency [18] | Potency [1] | Potency [4] | Potency [6] | Potency [17] | Potency [7] | Potency [8] | Potency [9] | Potency [10] | Potency [12] | Potency [13] | outcome [14] | Potency [16]

CC1(C)C(=O)N(Br)C(=O)N1Cl
inactive: Potency [18] | Potency [3] | Potency [4] | Potency [6] | Potency [17] | Potency [7] | Potency [8] | Potency [9] | Potency [10] | Potency [12] | Potency [13] | outcome [14] | outcome [15] | Potency [16]

Cc1c(C(=O)NN2CCCCC2)nn(-c2ccc(Cl)cc2Cl)c1-c1ccc(Cl)cc1
inactive: Potency [18] | Potency [1] | Potency [19]
active: Potency [8] 23.7 µM | Potency [12] 33.5 µM

CCc1c2c(nc3ccc(OC(=O)N4CCC(N5CCCCC5)CC4)cc13)-c1cc3c(c(=O)n1C2)COC(=O)[C@]3(O)CC
inactive: Potency [18] | Potency [1] | Potency [4] | Potency [6] | Potency [7] | Potency [8] | Potency [9] | Potency [12] | Potency [13]

CC1CC(=O)NN=C1c1ccc(NCC(C)(C)NCC(O)COc2cc(Cl)ccc2C#N)cc1 (stereo not drawn)
active: Potency [18] 6.68 µM
inactive: Potency [1] | Potency [4] | Potency [5] | Potency [7] | Potency [8] | Potency [20] | Potency [12] | Potency [19] | Potency [13] | outcome [14] | Potency [16]
